The values that follow come from PubChem BioAssay (Tox21).

“And” between values parts separate entries of the source, which are not always exact repeats. Equal entries are not always repeated. Records with an inconclusive call do not appear. Some compounds were tested as several samples or in several runs, with calls that do not always agree. The source made the active and inactive calls. Unless noted, calls come from the whole dose curve; as a rule, active = well fitted curve in the direction sought with a large enough effect in the repeat runs; inconclusive = weak or mixed curves; inactive = no such curve, though single readings can be large; an effect the other way counts as inactive or inconclusive.

Assay [1] can be described thus: qHTS assay to identify small molecule agonists of the estrogen receptor alpha (ER-alpha) signaling pathway in the presence of an antagonist - cell viability counter screen (AID 1259386).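 Note: series mostly up to about 92 µM; cells exposed to compounds for 22 h at 37 °C before the viability read; nearly all actives have a fitted effect of over 30% in size.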 In outline: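 VM7Luc4E2, stripped-serum pre-culture 5 d; 24hr plating; +ICI-182,780 10.0nM final; cpds 15 conc, 22hr, 37C/5% CO2; CellTiter-Fluor added at 21hr, fluorescence 1hr later.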

For assay [2], the target named is Progesterone receptor (Homo sapiens) (UniProt P06401). The assay is described as follows: qHTS assay to identify small molecule agonists of the progesterone receptor (PR) signaling pathway (AID 1346784; calls by dose curve; note: nearly all actives have a fitted effect of over 30% in size). The method, boiled down:
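Agonist qHTS: compounds pinned onto 3,000 PR-UAS-bla HEK 293T cells per well in charcoal-stripped serum medium, 16hr at 37C, then beta-lactamase activity measured by LiveBLAzer FRET fluorescence after 2 hours at room temperature.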

Assay [3] is described as follows: qHTS assay to identify small molecule antagonists of the progesterone receptor (PR) signaling pathway - cell viability counter screen (AID 1346798). Note: series mostly up to about 92 µM; nearly all actives have a fitted effect of over 50% in size. In outline: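 Cytotoxicity read as CellTiter-Glo luminescence (30 min, room temperature) in the same wells as the beta-lactamase readout. HEK293T PR-UAS-bla cells in charcoal-stripped 2% FBS received compound and R5020, then 16 h at 37C, 5% CO2.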

Assay [4] is described as follows: qHTS assay to identify small molecule antagonists of the TGF-beta/Smad signaling pathway - cell viability counter screen (AID 1346824). Note: nearly all actives have a fitted effect of over 50% in size. In outline: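 SBE-bla HEK 293T cells were plated overnight at 37 C, then given compounds in DMSO plus TGF-beta1 (added as 0.25 ng/mL solution) for 5 hr. After the bla read, CellTiter-Glo was added to the same wells and luminescence read after 30 min at room temperature.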

The nature of assay [5]: qHTS assay to identify small molecule agonists of the TGF-beta/Smad signaling pathway - cell viability counter screen (AID 1346829). Note: top concentration of the series differs between compounds; nearly all actives have a fitted effect of over 45% in size. In outline: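 Cytotoxicity counter screen: CellTiter-Glo luminescence (30 min, room temperature) measured in the SBE-bla HEK 293T reporter wells after 5 hr compound treatment at 37 C and the 2 hr substrate step.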
Assay [6] in a line: qHTS assay to identify small molecule agonists of the TGF-beta/Smad signaling pathway (AID 1346859; active = well fitted activation curve with a large enough effect in the signal ratio in the repeat runs, not every such curve was filed as active; the % refers to the signal ratio; note: series mostly up to about 77 µM). The method, boiled down:
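Fluorescence (ex 405 nm; em 460 and 530 nm) was read 2 h after LiveBLAzer FRET substrate at RT. The preceding compound treatment of overnight-plated SBE-bla HEK293T cells lasted 5 h at 37 C.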

In assay [7] the target is Thyrotropin-releasing hormone receptor (Homo sapiens) (UniProt P34981). Description: qHTS assay to identify small molecule agonists of the thyrotropin-releasing hormone receptor (TRHR) signaling pathway (AID 1346891; calls by dose curve; note: series mostly up to about 58 µM). The method, boiled down: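 Agonist-mode intracellular calcium readout: kinetic fluorescence over 3 min at 1 s intervals after compound addition to TRHR-HEK293 cells (18 h seeded, 2 h dye-loaded at 37 C). Fifteen concentrations, triplicates.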

Assay [8] can be described thus: Human pregnane X receptor (PXR) small molecule agonists, qHTS cell viability counter screen (AID 1346977). Note: nearly all actives have a fitted effect of over 50% in size. The method, boiled down: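 Same-well viability read: CellTiter-Fluor added after 23 hr compound exposure, fluorescence measured 1 hr later. Cells were PXR-Luc HepG2 seeded at 2,000/well in 5% charcoal-stripped FBS medium, rested 5 hr before dosing at 37 C.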

Assay [9] in a line: Caspase-3/7 induction in HepG2 cells by small molecules, qHTS assay (AID 1346978). Note: nearly all actives have a fitted effect of over 15% in size. In outline:
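Wild-type HepG2 cells (2,000/well) were settled 5 h at 37 C, 5% CO2, then exposed to compounds in DMSO for 17 h. Caspase-3/7 activity was read by luminescence 30 min after adding Caspase-Glo 3/7 reagent at room temperature.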

A short description of assay [10]: Caspase-3/7 induction in CHO-K1 cells by small molecules, qHTS assay (AID 1346980). Note: nearly all actives have a fitted effect of over 15% in size. In outline: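 Wild-type cells were seeded at 1,500 per well and settled 5 hr at 37 C, 5% CO2, then exposed to DMSO-dissolved compounds for 17 hr. Caspase-Glo 3/7 reagent was added, and luminescence was read after 30min at room temperature.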
Assay [11] in a line: Caspase-3/7 induction in HepG2 cells by small molecules, qHTS cell viability counter screen (AID 1346981). Note: nearly all actives have a fitted effect of over 30% in size. Note: potency is the fitted concentration of half-maximal effect. In outline:
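HepG2, WT, 2,000 cells/well; 5 hr pre-incubation 37 C/5% CO2; compound pin-transferred from DMSO; 16 hr exposure; CellTiter-Fluor, 1 hr; fluorescence read.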

The target in assay [12] is Nuclear receptor subfamily 1 group I member 2 (Rattus norvegicus) (UniProt Q9R1A7). Description: Rat pregnane X receptor (rPXR) activation by small molecules, qHTS assay (AID 1346983). Note: nearly all actives have a fitted effect of over 20% in size. To be noted: rPXR luciferase reporter cells, One-Glo luminescence, 24 h; stronger effect = higher value. In outline:
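Cell-based rPXR luciferase reporter assay, 2,000 cells per well, rested 5hr at 37 C before compound addition in DMSO, then 24 hr at 37 C. One-Glo reagent was added and luminescence read after 30 min at room temperature.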

The target in assay [13] is Nuclear receptor subfamily 1 group I member 2 (Homo sapiens) (UniProt O75469). Description: CYP3A4 induction through human pregnane X receptor (PXR) by small molecules, qHTS assay (AID 1346984). Note: nearly all actives have a fitted effect of over 40% in size. The method, boiled down:
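Luminescence readout: luciferase signal after One-Glo (30 min, room temperature), following 3 h at 37C with 3uM final Luciferin-IPA P450 substrate. Cells were DPX-2 (HepG2, PXR/CYP3A4-luc co-transfected) dosed for 24 h.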

The target is the same in assay [14]. Description: Human pregnane X receptor (PXR) activation by small molecules, qHTS assay (AID 1346985). Note: nearly all actives have a fitted effect of over 40% in size. In outline: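 DPX-2 cells (HepG2 co-transfected with a PXR response element and a CYP3A4-promoter luciferase construct) were seeded at 2,000 per well, rested 5 hr at 37C, then exposed to DMSO-dissolved compounds for 24 hr. Activation was read as luciferase luminescence.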

In assay [15] the target is Cytochrome P450 2D6 (Homo sapiens) (UniProt P10635). The assay is described as follows: Cytochrome P450 Family 2 Subfamily D Member 6 (CYP2D6) small molecule antagonists: luciferase reporter qHTS assay (AID 1671196). Note: nearly all actives have a fitted effect of over 50% in size. Note: potency is the fitted concentration of half-maximal effect. In outline:
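Read-out is luminescence from luciferin formed by CYP2D6 turnover of a proluciferin substrate, recorded as relative luminescence units. Reactions ran 1 h at room temperature after NADPH regeneration solution was added.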

Assay [16] can be described thus: qHTS assay to identify small molecule agonists of the progesterone receptor (PR) signaling pathway - cell viability counter screen (AID 1346799; calls by dose curve; note: nearly all actives have a fitted effect of over 45% in size). The method, boiled down:
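Cytotoxicity measured by CellTiter-Glo luminescence (30 min, RT) in the same wells as the PR beta-lactamase agonist read. Those HEK293T cells had 16 h compound treatment at 37 C in 2% charcoal-stripped FBS medium.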

For assay [17], the target named is Thyrotropin-releasing hormone receptor (Homo sapiens) (UniProt P34981). Description: qHTS assay to identify small molecule antagonists of the thyrotropin-releasing hormone receptor (TRHR) signaling pathway (AID 1346877; active = well fitted inhibition curve with a large enough effect in the repeat runs, not every such curve was filed as active; note: series mostly up to about 51 µM). In outline: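 Intracellular calcium fluorescence, read kinetically every second over 3 min, reports TRH-evoked signalling in HEK293 cells carrying TRHR. Test compounds were added 5 min ahead of a 1 nM TRH challenge.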

Assay [18] can be described thus: Caspase-3/7 induction in CHO-K1 cells by small molecules, qHTS cell viability counter screen (AID 1346979). Note: nearly all actives have a fitted effect of over 35% in size. Note: potency is the fitted concentration of half-maximal effect. In outline: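 Cytotoxicity counter screen: CellTiter-Fluor added to compound-treated wild-type CHO-K1 cells at 16 h (37C, 5% CO2), fluorescence measured 1 h later; same wells as caspase-3/7 measurement.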
For assay [19], the target named is Progesterone receptor (Homo sapiens) (UniProt P06401). Description: qHTS assay to identify small molecule antagonists of the progesterone receptor (PR) signaling pathway (AID 1346795; active = well fitted inhibition curve with a large enough effect in the signal ratio in the repeat runs, not every such curve was filed as active; the % refers to the signal ratio). The method, boiled down:
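Antagonist mode with agonist R5020 at 1 nM final and 16 hr incubation at 37C. Reporter was beta-lactamase driven by UAS in HEK293T (PR-UAS-bla), 2% charcoal-stripped serum; signal from LiveBLAzer FRET substrate, 2 hr at room temperature.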

Assay [20] addresses Nuclear receptor subfamily 1 group I member 2 (Homo sapiens) (UniProt O75469). Description: Human pregnane X receptor (PXR) small molecule agonists, qHTS assay (AID 1346982). Note: nearly all actives have a fitted effect of over 35% in size. Note: potency is the fitted concentration of half-maximal effect. In outline:
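Luciferase signal from ONE-Glo (30 min, room temperature) measured activation of hPXR-driven CYP3A4 reporter expression in PXR-Luc HepG2 cells treated with compounds for 24 hr at 37 C.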
% is set by controls: 0 for no effect and ±100 for the full control effect.

Chain of Nuclear receptor subfamily 1 group I member 2 (Rattus norvegicus) (Q9R1A7 whole entry, looked up): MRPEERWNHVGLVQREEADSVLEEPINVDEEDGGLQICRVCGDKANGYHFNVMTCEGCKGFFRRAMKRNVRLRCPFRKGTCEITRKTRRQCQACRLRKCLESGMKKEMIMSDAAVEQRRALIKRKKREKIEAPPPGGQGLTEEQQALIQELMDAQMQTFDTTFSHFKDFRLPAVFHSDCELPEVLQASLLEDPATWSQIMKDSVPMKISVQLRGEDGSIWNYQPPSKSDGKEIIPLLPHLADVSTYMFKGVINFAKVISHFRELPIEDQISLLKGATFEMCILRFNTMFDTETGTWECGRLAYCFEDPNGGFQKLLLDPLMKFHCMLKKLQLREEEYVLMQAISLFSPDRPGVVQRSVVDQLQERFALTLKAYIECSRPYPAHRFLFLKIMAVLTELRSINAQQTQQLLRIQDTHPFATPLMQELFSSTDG
Chain of Thyrotropin-releasing hormone receptor (Homo sapiens) (P34981 whole entry, looked up): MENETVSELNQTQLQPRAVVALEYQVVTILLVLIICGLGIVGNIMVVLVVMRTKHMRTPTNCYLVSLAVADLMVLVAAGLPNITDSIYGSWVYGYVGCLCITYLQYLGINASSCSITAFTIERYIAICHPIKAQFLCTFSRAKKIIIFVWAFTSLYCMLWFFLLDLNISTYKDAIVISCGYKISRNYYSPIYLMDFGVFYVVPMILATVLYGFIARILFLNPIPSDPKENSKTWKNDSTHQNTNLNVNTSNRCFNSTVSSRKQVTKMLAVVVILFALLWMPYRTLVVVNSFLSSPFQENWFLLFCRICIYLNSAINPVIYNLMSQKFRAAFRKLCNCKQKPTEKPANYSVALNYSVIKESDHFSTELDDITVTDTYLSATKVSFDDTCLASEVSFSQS
Chain of Progesterone receptor (Homo sapiens) (P06401 whole entry, looked up): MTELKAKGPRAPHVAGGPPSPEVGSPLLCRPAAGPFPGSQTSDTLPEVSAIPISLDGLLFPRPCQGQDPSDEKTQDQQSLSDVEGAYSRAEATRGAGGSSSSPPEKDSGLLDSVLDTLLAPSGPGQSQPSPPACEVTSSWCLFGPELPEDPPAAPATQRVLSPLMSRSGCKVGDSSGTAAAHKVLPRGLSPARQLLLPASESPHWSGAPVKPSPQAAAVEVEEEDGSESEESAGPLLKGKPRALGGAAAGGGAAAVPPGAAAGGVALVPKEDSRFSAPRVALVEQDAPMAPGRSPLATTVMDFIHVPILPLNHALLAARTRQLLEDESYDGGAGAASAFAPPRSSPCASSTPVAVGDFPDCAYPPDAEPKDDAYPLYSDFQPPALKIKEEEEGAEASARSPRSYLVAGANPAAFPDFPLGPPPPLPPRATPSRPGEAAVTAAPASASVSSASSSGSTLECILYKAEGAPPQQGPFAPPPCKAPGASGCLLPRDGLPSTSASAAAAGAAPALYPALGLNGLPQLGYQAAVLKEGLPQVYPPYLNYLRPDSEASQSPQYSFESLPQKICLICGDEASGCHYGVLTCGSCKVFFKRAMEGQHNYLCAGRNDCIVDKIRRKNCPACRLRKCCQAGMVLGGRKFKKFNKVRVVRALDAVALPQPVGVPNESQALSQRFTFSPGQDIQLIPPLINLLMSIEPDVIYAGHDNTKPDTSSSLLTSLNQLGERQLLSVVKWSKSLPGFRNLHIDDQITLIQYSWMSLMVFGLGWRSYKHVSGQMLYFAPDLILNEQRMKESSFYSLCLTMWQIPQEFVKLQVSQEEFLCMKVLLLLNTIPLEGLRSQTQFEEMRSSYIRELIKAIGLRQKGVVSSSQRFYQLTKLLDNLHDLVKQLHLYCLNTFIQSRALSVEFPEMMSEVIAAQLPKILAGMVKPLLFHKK
Chain of Cytochrome P450 2D6 (Homo sapiens) (P10635 whole entry, looked up): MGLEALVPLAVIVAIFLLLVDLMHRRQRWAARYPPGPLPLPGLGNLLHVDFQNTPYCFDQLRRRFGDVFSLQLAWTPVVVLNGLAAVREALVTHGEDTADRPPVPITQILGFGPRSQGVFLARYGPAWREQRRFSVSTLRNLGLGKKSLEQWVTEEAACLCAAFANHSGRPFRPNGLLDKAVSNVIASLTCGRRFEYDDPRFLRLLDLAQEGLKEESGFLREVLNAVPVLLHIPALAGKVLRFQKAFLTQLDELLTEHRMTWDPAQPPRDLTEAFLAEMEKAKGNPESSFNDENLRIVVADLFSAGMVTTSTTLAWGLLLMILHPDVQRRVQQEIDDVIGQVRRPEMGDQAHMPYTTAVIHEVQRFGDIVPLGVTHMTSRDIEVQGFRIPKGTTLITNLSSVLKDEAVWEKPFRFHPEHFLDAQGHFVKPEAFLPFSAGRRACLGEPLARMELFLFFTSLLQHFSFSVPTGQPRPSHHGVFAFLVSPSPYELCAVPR
Chain of Nuclear receptor subfamily 1 group I member 2 (Homo sapiens) (O75469 whole entry, looked up): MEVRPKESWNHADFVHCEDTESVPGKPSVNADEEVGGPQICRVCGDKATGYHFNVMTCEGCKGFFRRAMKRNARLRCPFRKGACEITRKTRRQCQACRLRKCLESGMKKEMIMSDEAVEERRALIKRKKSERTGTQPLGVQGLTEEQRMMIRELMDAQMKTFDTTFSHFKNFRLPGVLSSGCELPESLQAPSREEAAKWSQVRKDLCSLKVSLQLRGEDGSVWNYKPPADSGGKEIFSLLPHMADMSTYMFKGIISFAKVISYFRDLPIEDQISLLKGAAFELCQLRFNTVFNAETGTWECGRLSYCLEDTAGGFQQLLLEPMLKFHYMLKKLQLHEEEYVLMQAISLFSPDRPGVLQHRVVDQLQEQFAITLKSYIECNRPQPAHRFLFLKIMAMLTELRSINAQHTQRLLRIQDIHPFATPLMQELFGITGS

In the case of `CN(C)CCOC(=O)COc1ccc(Cl)cc1`, the Potency result in [1], in [2], in assay [8], in assay [9], in [11] and in assay [13] was “inactive” each time. For the same compound, the compound was classed as inactive in [3], in assay [4], in [5], in assay [6], in [7] and in assay [10]. Also, the result in [14] was inactive. For the same compound, the max activation in assay [12] was -3.66% (inactive). Besides, in assay [15], the Potency was 35.5 µM (active) and 30.9 µM (active).

Regarding `CC1(C)S[C@@H]2[C@H](NC(=O)COc3ccccc3)C(=O)N2[C@H]1C(=O)O`, the Potency result in assay [1], in [2], in assay [8], in assay [9], in assay [18] and in [11] was “inactive” each time. Further, the outcome in assay [3], in assay [16], in assay [4], in [5], in assay [6] and in assay [17] was inactive. Moreover, the call in [7] and in assay [10] was inactive.

As to `CCO[Si](CCC#N)(OCC)OCC`, the Potency entry in [1], in assay [2], in assay [19], in [8], in [9] and in assay [18] was “inactive” each time. Moreover, the Potency result in assay [11] and in [15] was “inactive” each time. Besides, the compound was classed as inactive in assay [4], in [5], in assay [6], in [7] and in assay [10].

Take `CC(=O)OCc1ccco1`: the Potency result in assay [2], in assay [8], in assay [11] and in assay [15] was “inactive” in each case. Further, the result in assay [4], in assay [5], in assay [6] and in assay [10] was inactive. The Potency in [18] is 15.3 µM (active) and inactive; in [20] it was 60.8 µM (active) and inactive.

Consider `CC1(C)NC(=O)NC1=O`, for which the outcome in assay [16], in assay [4], in [6], in [7] and in [10] was inactive. Moreover, the Potency entry in assay [8], in assay [9], in [18], in assay [11], in assay [20] and in assay [15] was “inactive” each time.

As to `COc1ccc(C)cc1N`, the Potency result in [2], in assay [19], in assay [8], in [18], in [11] and in assay [20] was “inactive” throughout. The call in assay [16], in assay [4], in assay [6], in assay [7] and in [10] was inactive. The Potency in assay [15] is 24.3 µM (active) and 25.2 µM (active).

Take `O=C1CCCC1`: the Potency entry in assay [2], in [19], in [8], in [9], in assay [18] and in assay [11] was “inactive” in each case. The Potency result in assay [20] and in assay [15] was “inactive” in each case. In addition, the compound was classed as inactive in assay [3], in [16], in assay [4], in [6], in assay [7] and in [10].

In the case of `CN1C(=O)CC[C@H]1c1cccnc1`, the Potency entry in assay [2], in [8], in [9], in assay [18] and in [11] was “inactive” throughout. Moreover, the outcome in [3], in [16], in assay [4], in assay [5], in [6] and in [17] was inactive. Also, the call in [7] and in assay [10] was inactive. In addition, the max activation in assay [12] was -3.2% (inactive).

As to `CN(C)c1ccc(O)c2c1C[C@H]1C[C@H]3[C@H](N(C)C)C(=O)C(C(N)=O)=C(O)[C@@]3(O)C(=O)C1=C2O`, the Potency entry in [2], in assay [19], in assay [8], in assay [9], in [13] and in assay [15] was “inactive” in each case. Besides, the compound was classed as inactive in assay [3], in assay [4], in assay [6], in assay [7], in [10] and in [14]. Besides, the Potency in assay [18] is 68.6 µM (active) and 29.8 µM (active); in assay [11] it was 54.5 µM (active) and 29.8 µM (active). Further, the max activation in assay [12] is -2.35% (inactive).

As to `CC(CCO)CC(C)(C)C` (centres undefined), the Potency result in assay [2], in [8], in assay [18], in assay [11] and in [15] was “inactive” in each case. For the same compound, the call in assay [16], in [4], in assay [5], in assay [6], in assay [7] and in assay [10] was inactive.
